In all, about 35,000 sequences were measured (“fluorescence intensity (a.u.)”: median about 10,000, highest 2% from about 52,000 on). Many of the other results were omitted from the sample, so the highest values are more common in it than they were.

The record followed here is paper PMC7819943, “Rice protein-binding microarrays: a tool to detect cis-acting elements near promoter regions in rice”.

The target of the experiment is T1, OsWOX13 (Oryza sativa, UniProt Q5QMM3 1-267).
T1 sequence: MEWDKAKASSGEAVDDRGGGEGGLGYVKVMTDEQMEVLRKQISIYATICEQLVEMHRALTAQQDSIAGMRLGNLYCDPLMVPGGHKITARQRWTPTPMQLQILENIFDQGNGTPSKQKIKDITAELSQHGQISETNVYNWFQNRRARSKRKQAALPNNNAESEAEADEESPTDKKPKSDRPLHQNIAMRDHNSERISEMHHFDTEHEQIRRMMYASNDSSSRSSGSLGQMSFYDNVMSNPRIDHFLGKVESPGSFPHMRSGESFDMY
Nature of the experiment: protein-binding microarray (RPBM); PBS, 2% BSA, 51.3 ng/ul salmon testes DNA, 50 uM zinc acetate, 200 nM TF, 25 C, 1 h; high values mean tight binding. Conditions: protein: recombinant; tags: N-terminal polyhistidine and DsRed monomer fusion (pET32a); label: CyDye5-dUTP incorporated in the synthesized complementary strand; 3' TTTTT single-stranded linker to array surface; dsDNA, one strand shown. In short, it runs like this: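 For the binding signal, per-feature fluorescence intensity was read in arbitrary units on an Axon 4000B scanner. Before scanning, a 2% BSA-blocked custom Agilent array made double-stranded with Cy5-dUTP was washed after 1 h at 25 °C with 200 nM protein and 50 µM zinc acetate. The proteins were Ni–NTA-purified transcription factors with N-terminal polyhistidine and DsRed fusions, expressed in E. coli BL21-CodonPlus.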
As for “ATAAAGTGATTTAATTTTAGTTAAAGTTAAACTACTTTAACGGAGTCACCTAGTGCAG”, the binding signal was 21100 fluorescence intensity (a.u.).

For “TTTGAGTGATTGACAGGAAACAAATCCACCACTATCTGTTCGGAGTCACCTAGTGCAG”, the binding signal was 62400 fluorescence intensity (a.u.).

“CCATTAATTAATTAACCTGCAGCCTCAATTATTTGGTCTCCGGAGTCACCTAGTGCAG”: the binding signal was 57600 fluorescence intensity (a.u.).

In the case of “CATAACTAATTAGTAACACAAAGAATATTGATTAGATGATCGGAGTCACCTAGTGCAG”, the binding signal is 43100 fluorescence intensity (a.u.).

For the sequence “TAAAATTAGTCAAACTTAAAGCAGTTTGATTTTGACTAAACGGAGTCACCTAGTGCAG”, the binding signal is 3740 fluorescence intensity (a.u.).

In the case of “TTATAATTGGAAAATAAATGAAGGGTTATAATTAAATGAACGGAGTCACCTAGTGCAG”, the binding signal is 12000 fluorescence intensity (a.u.).

In the case of “TTGATCTGATTAATTAACTGATCAGACGGGTCGACGGGACCGGAGTCACCTAGTGCAG”, the binding signal is 55700 fluorescence intensity (a.u.).

For “ACACAATTATGTCAAGTTCAATTCTCAAGTTTGAATTGGGCGGAGTCACCTAGTGCAG”, the binding signal was 5050 fluorescence intensity (a.u.).

For “AGCTAATTTATGCATGCATGGATTCCGATGGAGGAGCTGTCGGAGTCACCTAGTGCAG”, the binding signal was 19400 fluorescence intensity (a.u.).

“CAGATGATTAGTAATGTTAATTATGAATAAACTTGCACGCCGGAGTCACCTAGTGCAG”: the binding signal was 51800 fluorescence intensity (a.u.).

As for “TCTGGGTGATTTGTTGCAAAAGAATATTTTAATTCACTGCCGGAGTCACCTAGTGCAG”, the binding signal was 14000 fluorescence intensity (a.u.).

On to “GACTAAATTTTAATCCCTATCACATCGGATATTTGACACTCGGAGTCACCTAGTGCAG”, for which the binding signal is 7230 fluorescence intensity (a.u.).

As for “TGGGCGGTTAATTTGACTTCGATGTTCAGTACCTTGTGGGCGGAGTCACCTAGTGCAG”, the binding signal is 4180 fluorescence intensity (a.u.).

For “TAACTAATTAGTTAACTAATCGTCAATGTCACTAGCTTCTCGGAGTCACCTAGTGCAG”, the binding signal was 45100 fluorescence intensity (a.u.).

In the case of “ATAGATAGATAGATAATAGATAGATAGAAGATAGATAGATCGGAGTCACCTAGTGCAG”, the binding signal is 44600 fluorescence intensity (a.u.).

For “CATAGGATCAATTTAATATATTGACATGCCATTAGGCCATCGGAGTCACCTAGTGCAG”, the binding signal was 10600 fluorescence intensity (a.u.).

Take “AATTCTAATATATTTGATTGTTTCAAAATAAAGTCTTTGCCGGAGTCACCTAGTGCAG”: the binding signal was 14700 fluorescence intensity (a.u.).

Regarding “CTCATGATTTACGGCTGCTGGCCGCCGGGCTATTTAACCACGGAGTCACCTAGTGCAG”, the binding signal is 10900 fluorescence intensity (a.u.).

As to “GCATGACAAATGGCGTTAATTAGTCCACAAATAATATATACGGAGTCACCTAGTGCAG”, the binding signal is 3210 fluorescence intensity (a.u.).

For “CACTAATTGATCAATTGCACAACAAATTGCTTGAATAACGCGGAGTCACCTAGTGCAG”, the binding signal was 59900 fluorescence intensity (a.u.).

Turning to “TTATAATTGACACTACGAGAATGGGTCTTTACTGCCGGTTCGGAGTCACCTAGTGCAG”, the binding signal was 57700 fluorescence intensity (a.u.).

For the sequence “GTTAACTAATTAGGGCGTATGAACAAGTCATCGTGGCAGTCGGAGTCACCTAGTGCAG”, the binding signal is 23000 fluorescence intensity (a.u.).

For “GTAATTATAATTTATTTTGTTATGAGTTGTTTTATCACTCCGGAGTCACCTAGTGCAG”, the binding signal is 6220 fluorescence intensity (a.u.).

On to “ATGTTCTTTCTTGATTAGACCATCTGATGCTTTGCGCAGTCGGAGTCACCTAGTGCAG”, for which the binding signal is 4480 fluorescence intensity (a.u.).

In the case of “AAAGTAGTTAATTACTGCTAATTACATGGATTAGTTGGGTCGGAGTCACCTAGTGCAG”, the binding signal is 33500 fluorescence intensity (a.u.).

With “TGGCAATGATTTATACTTCAATCATAATTGTTTGCTTAGGCGGAGTCACCTAGTGCAG”, the binding signal is 24000 fluorescence intensity (a.u.).

In the case of “ATTTAATTAATATGTTAATGAGCTAATCCGTTTTCGGGACCGGAGTCACCTAGTGCAG”, the binding signal is 52300 fluorescence intensity (a.u.).

Take “TGTGTGTGTTTTAATTAATTAACATTTATATAAATATGAACGGAGTCACCTAGTGCAG”: the binding signal is 14100 fluorescence intensity (a.u.).

For “ATAATAAGTTAAAACCTAATCAATCATACGCTAATGACTTCGGAGTCACCTAGTGCAG”, the binding signal was 6780 fluorescence intensity (a.u.).

“GATTTATTGACATCTATATGAATATAGACATTGATAAAAGCGGAGTCACCTAGTGCAG”: the binding signal was 8710 fluorescence intensity (a.u.).

On to “ATAACATTATCATTATAGACATTGATATATGAGATAATAGCGGAGTCACCTAGTGCAG”, for which the binding signal is 6010 fluorescence intensity (a.u.).

For the sequence “ACAGTTCCTTTGTGCCAATCATTGAACCCGGGAATGCTGGCGGAGTCACCTAGTGCAG”, the binding signal was 4780 fluorescence intensity (a.u.).

Regarding “AAGTCTAATTAATTCATAATTAGCACATGTTTACTGTAGCCGGAGTCACCTAGTGCAG”, the binding signal is 53800 fluorescence intensity (a.u.).

“CAACTTGATTAGTAGTAGTACTAGTTTGATTTTGTCCTGGCGGAGTCACCTAGTGCAG”: the binding signal is 54200 fluorescence intensity (a.u.).

For “CCCAAACGCCCTGAAATCAAATTGAATATTCCAATTTGCACGGAGTCACCTAGTGCAG”, the binding signal is 4630 fluorescence intensity (a.u.).

On to “GAGCAGATGATTAGTGAAGGTGTAACCCCTAACATCGTTACGGAGTCACCTAGTGCAG”, for which the binding signal was 12900 fluorescence intensity (a.u.).

“AAATTAAATTATACTCAATACACAAGTTTGAATCTGATTCCGGAGTCACCTAGTGCAG”: the binding signal was 11400 fluorescence intensity (a.u.).

As for “GTTTGATTGTTTTCTAGTGTACTACACTTCCCTAGAACGTCGGAGTCACCTAGTGCAG”, the binding signal is 55000 fluorescence intensity (a.u.).

Take “TTGCTTTAACTAGCTGCTTAATTATATGTTCTTTGTATTTCGGAGTCACCTAGTGCAG”: the binding signal was 5230 fluorescence intensity (a.u.).

For the sequence “CACCAATCACATTAATATGATAATTCATTCACCTACCTCGCGGAGTCACCTAGTGCAG”, the binding signal was 39700 fluorescence intensity (a.u.).

For the sequence “ATCGTATCATTGATTTTCACTTAATATGGTGGACCCATCACGGAGTCACCTAGTGCAG”, the binding signal was 12700 fluorescence intensity (a.u.).

With “ACTAATTTGGTATTATAACTGTTGCTAATTATTCTATAAACGGAGTCACCTAGTGCAG”, the binding signal was 21700 fluorescence intensity (a.u.).
